Data taken from PubChem BioAssay AID1851 (National Center for Advancing Translational Sciences (NCATS), 2009).
Hit rate of the full screen: of about 16,000 compounds, about 5,700 (36%) were called active. Another 24% or so got no clear call; they are omitted. The call rests on the fitted dose curve; in most records, active means well fitted curve in the direction sought with a large enough effect; inconclusive means small, poorly fitted or top-dose-only effect, or effect the other way; inactive means no such curve, though single readings can be large or run the other way. This is one part of the list.

Target: Cytochrome P450 1A2 (Homo sapiens) (UniProt P05177)
Test: Cytochrome panel assay with activity outcomes
Conditions: recombinant CYP, pro-luciferin dealkylation, luminescence, p450-cyp1a2; series mostly up to 57.1 µM; activity, negative = inhibition: at the top concentration
On the % scale 0 is the no-effect control and ±100 the full control effect.

Cytochrome P450 1A2 (Homo sapiens), sequence (P05177 whole entry, looked up): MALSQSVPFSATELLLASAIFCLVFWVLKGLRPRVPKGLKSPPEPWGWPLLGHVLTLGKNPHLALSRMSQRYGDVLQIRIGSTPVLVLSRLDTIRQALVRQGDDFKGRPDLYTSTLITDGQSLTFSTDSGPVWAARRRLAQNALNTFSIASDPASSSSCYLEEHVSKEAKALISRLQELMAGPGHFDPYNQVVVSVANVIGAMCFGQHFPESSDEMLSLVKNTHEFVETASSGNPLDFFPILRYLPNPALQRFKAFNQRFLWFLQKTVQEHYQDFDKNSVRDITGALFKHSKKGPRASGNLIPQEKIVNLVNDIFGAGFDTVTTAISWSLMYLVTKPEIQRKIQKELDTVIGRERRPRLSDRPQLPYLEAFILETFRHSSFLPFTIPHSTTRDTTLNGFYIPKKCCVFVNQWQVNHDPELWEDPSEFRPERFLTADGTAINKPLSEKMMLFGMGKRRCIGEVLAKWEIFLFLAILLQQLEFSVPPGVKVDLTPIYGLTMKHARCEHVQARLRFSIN

| SMILES | activity, negative = inhibition | AC50 |
| --- | --- | --- |
| COc1ccccc1CN1CCCC2(CCN(C(=O)c3csnn3)CC2)C1 | -22.1% (inactive) | – |
| Cn1cnc2c(NCc3ccccc3)nc(NCCO)nc21 | – | 5.01 µM (active) |
| CO[C@@H]1COC(=O)[C@@H](C)NC(=O)C/C=C\[C@@H](C)[C@H](NS(=O)(=O)c2ccc(C)cc2)COC(=O)[C@H](C)NC(=O)C/C=C\[C@H]1C | 1.37% [at 11.4 µM] (inactive) | – |
| CN1CCN(c2ncc3nc(-c4ccc(Cl)cc4)c(=O)n(C4CC4)c3n2)CC1 | – | 15.8 µM (active) |
| CC(C)(C)c1ccc(C(=O)NC(Cc2ccccc2)C(=O)O)cc1 (stereo not drawn) | 11.9% (inactive) | – |
| O=C(O)[C@H](CCc1ccccn1)c1ccccc1 | -12.5% [at 11.4 µM] (inactive) | – |
| CCOc1cc(/C=C2/C(=N)N3C=CSC3=NC2=O)ccc1OCCCOc1ccccc1C | -27.4% (inactive) | – |
| COC(=O)c1[nH]c2cccc(OC)c2c1NC(=O)CN(C)CC1OCCO1 | – | 14.1 µM (active) |
| CN(C)c1ccc(NC(=O)c2cccc(N3C(=O)C4C5C=CC(C5)C4C3=O)c2)cc1 (stereo not drawn) | – | 2 µM (active) |
| Cc1nc([N+](=O)[O-])c(N2CCN(C)CC2)n1Cc1ccccc1 | -2.13% (inactive) | – |
| c1coc(CN2CCN(C(c3cccs3)c3nnnn3C3CCCC3)CC2)c1 (stereo not drawn) | -10.2% (inactive) | – |
| Cc1ccc(N2CCN(CCC(=O)O)CC2)cc1 | -8.97% [at 11.4 µM] (inactive) | – |
| Cc1nc(SCC(=O)c2cc3ccccc3oc2=O)c(C#N)c(C)c1C(=O)Nc1ccccc1 | -7.52% (inactive) | – |
| COc1ccc(Oc2ncc3nc(-c4ccc(F)cc4)c(=O)n(C)c3n2)cc1 | – | 2 µM (active) |
| C=Cc1c(C)c2cc3nc(cc4[nH]c(cc5nc(cc1[nH]2)C(C)=C5CCC(=O)O)c(CCC(=O)OC)c4C)[C@@]1(C)C3=CC=C(C(=O)OC)[C@H]1C(=O)OC (tested in a mixture with another compound) | – | 3.98 µM (active) |
| O=C1C(O)=C(O)C(=O)C(O)=C1O | -3.27% [at 25.6 µM] (inactive) | – |
| Clc1ccc(COc2ccccn2)cc1Cl | -26.5% (inactive) | – |
| CCOc1cc(C)ccc1OCc1nnc(SCC(=O)c2cccc([N+](=O)[O-])c2)n1CC | -13% (inactive) | – |
| CCC(=O)c1ccc2c(c1)N(CCCN(C)C)c1ccccc1S2 | – | 0.631 µM (active) |
| O=C(Oc1ccccc1)N1CCC2(CCCN(c3ncccn3)C2)CC1 | – | 10 µM (active) |
| Cc1ccccc1NC(=O)/C(=C/c1ccccc1)c1ccccc1 | – | 5.01 µM (active) |
| O=C(O)Cc1ccc2ocnc2c1 | 12.6% (inactive) | – |
| CCCCCCCCCCCC(=O)O[C@H](CC(=O)O)C[N+](C)(C)C | 3.19% (inactive) | – |
| COc1ccc2[nH]cc(CCNc3ncncc3-c3ccccc3Cl)c2c1 | – | 0.631 µM (active) |
| Cc1cc(C(=O)O)c(=O)[nH]c1C | -11.4% (inactive) | – |

| SMILES | activity, negative = inhibition | AC50 |
| --- | --- | --- |
| CC(C)(C)NC(=O)CSc1nnc(Cc2ccc3c(c2)OCO3)n1C1CCCCC1 | -16.8% (inactive) | – |
| C/C(=N\Nc1nc(N)cc(Cl)n1)c1cccc([N+](=O)[O-])c1 | – | 11.2 µM (active) |
| Cc1nc2cnc(N(C)C)nc2n(-c2ccccc2)c1=O | – | 2 µM (active) |
| Cc1nc(SCC(=O)Nc2ccc3c(c2)OCCO3)c2oc3ccccc3c2n1 | – | 1 µM (active) |
| Nc1nccc(Nc2ccc(S(N)(=O)=O)cc2)n1 | -8.04% [at 11.4 µM] (inactive) | – |
| O=[N+]([O-])c1ccc(S(=O)(=O)Cc2ccccc2)c2nonc12 | -5.25% [at 2.29 µM] (inactive) | – |
| c1cc2c(cc1C1CCCCC1)c1c3n2CCN[C@H]3CCC1 | – | 15.8 µM (active) |
| COc1ncc2nc(-c3ccccc3)c(=O)n(-c3ccccc3)c2n1 | – | 2 µM (active) |
| CC(C)(C)CC(C)(C)c1ccc(O)c(C[N+](C)(C)[O-])c1 | -17.9% [at 2.29 µM] (inactive) | – |
| O=C(NNC(=O)c1ccccc1)C(=O)N1CCCCC1 | -0.824% (inactive) | – |
| COc1ncc2ncc(=O)n(C)c2n1 | – | 12.6 µM (active) |
| O=C(O)c1cc(=O)cc(C(=O)O)[nH]1 | 2.72% (inactive) | – |
| O=C(NN1C(=O)c2ccccc2C1=O)C1CCCCC1 | 6.68% (inactive) | – |
| CCOC(=O)Cc1csc(NS(=O)(=O)c2ccccc2)n1 | -16.9% (inactive) | – |
| COc1cccc(CNc2ccc3nc(-c4ccc(N)cc4)c(OC)n3n2)c1 | – | 39.8 µM (active) |
| CCC(=S)/C=C1\Sc2ccccc2N1CCCS(=O)(=O)O | -13% (inactive) | – |
| C#CCn1c(=O)c2c(ncn2C)n(C)c1=O | -16.2% (inactive) | – |
| O=C(c1cnc(N2CCN(c3ncccn3)CC2)c2ccccc12)N1CCN(c2ncccn2)CC1 | -27.3% (inactive) | – |
| COc1ccc(-n2nnnc2SCC(=O)Nc2ccccc2)cc1 | – | 6.31 µM (active) |
| COc1ccc(-c2cc(C(=O)Nc3cc(OC)c(OC)c(OC)c3)no2)cc1OC | -24.1% (inactive) | – |
| OC[C@@H]1O[C@H](O)[C@@H](Cl)[C@H](O)[C@@H]1O | 1.58% (inactive) | – |
| COc1ccccc1/C=N/NC(=O)CC(=O)Nc1ccc(Cl)c(Cl)c1 | – | 1.78 µM (active) |
| COC(=O)c1cn(NC(=O)c2ccc(F)cc2)c(=O)c2ccccc12 | -20.8% (inactive) | – |
| COC(=O)C/C=C\[C@@H](C)[C@@H](/C=N\O[C@@H](C)CN1CCCc2nc(C)c(C)cc21)OC | -0.522% [at 11.4 µM] (inactive) | – |
| COC(=O)C1Cc2c([nH]c3ccccc23)CN1 (stereo not drawn) | – | 0.398 µM (active) |

| SMILES | activity, negative = inhibition | AC50 |
| --- | --- | --- |
| CCOC(=O)C(=Cc1ccc(F)cc1)C(=O)OCC | – | 25.1 µM (active) |
| COC(=O)/C=C\CCc1coc(/C=C\CNC(=O)OC)n1 | 2.69% [at 11.4 µM] (inactive) | – |
| Cn1cccc1C(=O)N1CCC2(CCCN(c3ccc(-c4ccccc4)cc3)C2)CC1 | – | 15.8 µM (active) |
| Cc1cnc(CNc2ccnc(-c3ccc(N(C)C)cc3)n2)cn1 | – | 2.51 µM (active) |
| N=C(N)SCCc1ccncc1 | -17.8% [at 2.29 µM] (inactive) | – |
| O=C(CSc1nnc2c3ccccc3c3ccccc3c2n1)Nc1ccccc1 | – | 1.12 µM (active) |
| Cc1ccc(C)n1C(Cc1ccccc1)C(=O)O (stereo not drawn) | 6.11% [at 11.4 µM] (inactive) | – |
| COc1ccccc1-c1cncnc1NCc1cccc(C)c1 | – | 5.01 µM (active) |
| C[C@@H](CCCCC(=O)Nc1ccc(C(F)(F)F)cc1)NCCc1cnc[nH]1 | -20.5% (inactive) | – |
| CC(C(=O)NCc1ccc2c(c1)OCO2)N1c2cccc3cccc(c23)S1(=O)=O (stereo not drawn) | – | 1.78 µM (active) |
| Cc1cc2c(nc1C)CCCN2CC(O)CN1CCCc2nc(C)c(C)cc21 | -4.54% [at 11.4 µM] (inactive) | – |
| Cc1ccc(-c2nn3c(C)nnc3c3ccccc23)cc1S(=O)(=O)NCCN1CCOCC1 | -16.7% (inactive) | – |
| CN(C)C(=O)c1ccc(-c2nccc(-n3ccnc3)n2)cc1 | – | 15.8 µM (active) |
| C[C@@]12CCC(=O)C=C1CC[C@@H]1[C@@H]2[C@H](O)C[C@]2(C)[C@@H]1CC[C@]2(O)C(=O)COC(=O)CCC(=O)O | 1.05% (inactive) | – |
| CC(C)(C)c1ccccc1OCCN1CCCC1 | – | 15.8 µM (active) |
| CCOC(=O)C[n+]1c(C)sc2ccc(OC)cc21 | – | 14.1 µM (active) |
| Cc1ccc(NC(=O)N/C=C/c2ccc(Cl)cc2)cc1 | -22.5% (inactive) | – |
| COc1cc(NC(=O)c2c(F)cccc2F)nc(OC)n1 | – | 20 µM (active) |
| COc1ccc(/C(O)=C2/C(=O)C(=O)N(CCN3CCOCC3)C2c2ccc(C)cc2)cc1 (stereo not drawn) | 8.1% (inactive) | – |
| CN1CCN(C(c2ccccc2)c2ccccc2)CC1 | -3.57% [at 25.6 µM] (inactive) | – |
| O=C(Nc1ccccc1)N1CC[C@@]2(CCCN(C(=O)c3cnccn3)C2)C1 | -8.64% (inactive) | – |
| CN1CCC[C@@H](CC2c3ccccc3Sc3ccccc32)C1 | -4.29% [at 25.6 µM] (inactive) | – |
| c1ccc(Nc2ncnc3ccc(-c4ccoc4)cc23)cc1 | – | 1.58 µM (active) |
| Cc1noc(C)c1-c1ccc2ncnc(NCc3cccnc3)c2c1 | – | 0.316 µM (active) |
| Nc1nc(N)nc(CCCc2nc(N)nc(N)n2)n1 | -16.3% [at 11.4 µM] (inactive) | – |

| SMILES | activity, negative = inhibition | AC50 |
| --- | --- | --- |
| Cc1ncc([N+](=O)[O-])n1CC(=O)NCc1ccccc1 | -24% (inactive) | – |
| Nc1nc(SCc2ccccc2[N+](=O)[O-])c2[nH]cnc2n1 | – | 5.01 µM (active) |
| CCOC(=O)c1sc(NC(=O)CCCCCN2C(=O)c3cccc4cccc(c34)C2=O)nc1C | – | 25.1 µM (active) |
| COC(=O)[C@@H]1C[C@H]1[C@@H](NC(=O)Oc1ccc(F)cc1)c1ccccc1 | – | 3.16 µM (active) |
| O=C(Nc1ccccc1)N1CCC2(CC1)CCN(C(=O)c1cnccn1)CC2 | -20.1% (inactive) | – |
| Cc1cnc(CNc2ncncc2-c2ccccc2Cl)cn1 | – | 15.8 µM (active) |
| CC(C)NC(=O)N1CC[C@@]2(CCCN(C(=O)c3csnn3)C2)C1 | -3.33% (inactive) | – |
| FC(F)(F)c1ccccc1-c1cncnc1NCCc1cnc[nH]1 | – | 6.31 µM (active) |
| CC(C)(C)c1ccc(OC(=O)Nc2ccc(O)c(C(=O)O)c2)cc1 | 6.5% [at 2.29 µM] (inactive) | – |
| CCc1ccc(N2C(=O)c3ccc4c5c(ccc(c35)C2=O)CC4)cc1 | – | 4.47 µM (active) |
| CC(C)OC(=O)C(CC(=O)O)N1CCOCC1 (stereo not drawn) | 1.7% (inactive) | – |
| O=C(c1cnccn1)N1CCC2(CCCN(c3ccccn3)C2)CC1 | -8.32% (inactive) | – |
| CC(C)(C)c1ccc(OCC(=O)NNC(=O)CCc2ccccc2)cc1 | -12.7% (inactive) | – |
| CC(C)(Oc1ccc(Cl)cc1)C(=O)Nc1ccncc1 | – | 20 µM (active) |
| O=C(N/N=C/c1c[nH]c2ccccc12)c1ccn(Cc2ccc(Cl)cc2Cl)n1 | – | 0.708 µM (active) |
| Clc1ccc(-c2noc(CN3CCCCC3)n2)cc1 | – | 0.631 µM (active) |
| COc1cccc(-c2nnc3n2N=C(C(C)(C)C)CS3)c1 | – | 2.82 µM (active) |
| CCOc1cc(/C=C2/NC(=O)N(CC(=O)Nc3cccc(C)c3)C2=O)ccc1OC | 1.61% (inactive) | – |
| CN[C@@H]1NC(=O)c2ccccc2N1Cc1ccc(F)cc1 | -7.56% [at 2.29 µM] (inactive) | – |
| COc1cccc(-c2cc(NCc3cnc(C)cn3)ncn2)c1 | – | 5.01 µM (active) |
| N[C@@H](Cc1cccc([N+](=O)[O-])c1)C(=O)O | -10.6% [at 11.4 µM] (inactive) | – |
| Cc1ccc(NC(=O)/C(=C/c2cccc([N+](=O)[O-])c2)NC(=O)C2CCCCC2)c(C)c1 | 10.1% (inactive) | – |
| O=C(O)CCNc1ccccc1C(=O)O | -11.9% [at 11.4 µM] (inactive) | – |
